We go through seven molecules from PubChem BioAssay (NCATS).

The structures appear in SMILES notation. Results filed as inconclusive are left out. Activity calls are given as the source filed them. Unless noted, calls follow the shape of the full dose curve.

Assay [1] addresses Glucocorticoid receptor (Homo sapiens) (UniProt P04150). Put plainly: qHTS assay for small molecule agonists of glucocorticoid receptor signaling (AID 588532; active = well fitted curve in the direction sought with a large enough effect in the signal ratio, with a control signal flat; the % refers to the signal ratio;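 also: 100% = dexamethasone at 0.1 µM and 0% = DMSO only wells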). The note with it: HeLa MMTV-bla, beta-lactamase ratio, agonist, 18 h; stronger effect = higher value; percent of dexamethasone control, DMSO zero. In a few lines: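 Stimulation of a glucocorticoid response element-driven beta-lactamase gene was measured in HeLa cells. Responses were scaled between DMSO basal and 0.1 uM dexamethasone, then fitted for half-maximal stimulation.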
On the technique in general: qHTS replaces the single test concentration by a dilution series.

Assay [2] has the same target. Put plainly: qHTS assay for small molecule antagonists of glucocorticoid receptor signaling (AID 588533; active = well fitted inhibition curve with a large enough effect in the signal ratio, with a control signal flat, not every such curve was filed as active; the % refers to the signal ratio;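 also: cells stimulated with 2 nM dexamethasone as agonist; % is scaled to controls: 0 for no effect and ±100 for the full control effect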). As to conditions: HeLa MMTV-bla, GRE beta-lactamase ratio, antagonist mode, 18 h; series mostly up to 76.8 µM. The method, boiled down:
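Antagonist-mode qHTS: compound titrations added to GRE-bla HeLa cells, then dexamethasone 2 nM final; 18 h, 37 C. CCF4 FRET fluorescence normalized to dexamethasone and DMSO; IC50 from Hill fit.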

Assay [3] in a line: qHTS assay for small molecule antagonists of peroxisome proliferator-activated receptor delta signaling (AID 588535; active = well fitted inhibition curve with a large enough effect in the signal ratio, with a control signal flat, not every such curve was filed as active; the % refers to the signal ratio;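 as to max response: cells co-treated with a PPAR-delta agonist as stimulator during compound exposure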). As to conditions: HEK293T PPARd-UAS-bla, beta-lactamase FRET ratio, 18 h; 460 nm channel. The method, boiled down: (§1)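 GeneBLAzer PPAR-delta-UAS-bla HEK293T cells in medium with 2% charcoal/dextran FBS were preincubated 5 hrs at 37 C, then given compounds, incubated 18 hrs at 37 C, and read by CCF4 beta-lactamase fluorescence; IC50 from Hill fits.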

For assay [4], the target named is Peroxisome proliferator-activated receptor delta (Homo sapiens) (UniProt Q03181). The assay is described as above. The note with it: HEK293T PPARd-UAS-bla, beta-lactamase FRET ratio, 18 h; series mostly up to 76.7 µM. The method, boiled down:
as §1

Assay [5] has as its target Peroxisome proliferator-activated receptor gamma (Homo sapiens) (UniProt P37231). Put plainly: qHTS assay for small molecule agonists of peroxisome proliferator-activated receptor gamma signaling (AID 588536; active = well fitted curve in the direction sought with a large enough effect in the signal ratio, with a control signal flat, not every such curve was filed as active; the % refers to the signal ratio;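 also: 0% = DMSO basal wells and 100% = rosiglitazone at 2 µM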). The note with it: HEK293 PPARg-UAS-bla, beta-lactamase ratio, 16 h, percent of rosiglitazone response, DMSO as zero; series mostly up to 76.7 µM. In a few lines: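 Ratiometric blue/green fluorescence (405 nm excitation; 460 and 530 nm emission) from CCF4-loaded HEK293 reporter cells serves as signal. Exposure to test compounds lasts 16 h at 37 C in medium containing 1% charcoal/dextran-treated serum.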

In assay [6] the target is Vitamin D3 receptor (Homo sapiens) (UniProt P11473). As to the kind of experiment: qHTS assay for small molecule antagonists of vitamin D receptor signaling (AID 588541).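 Also: receptor activated by calcitriol during compound treatment; % is scaled to controls: 0 for no effect and ±100 for the full control effect.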 The note with it: HEK293T VDR-UAS-bla, beta-lactamase ratio, antagonist mode; series mostly up to 76.7 µM. The method, boiled down: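 VDR-UAS-bla HEK293T cells (2000/well, 2% charcoal-stripped FBS) were treated with titrated compounds plus 1-alpha,25-dihydroxyvitamin D3 (50 nM or 3 nM final) for 16 h at 37 C. CCF4 beta-lactamase fluorescence was read; Hill fits gave IC50.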

Assay [7] is described as follows: qHTS assay for small molecule agonists of retinoid X receptor alpha signaling (AID 588544).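 As to activation: 0% = DMSO basal wells and 100% = reference agonist.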 As to conditions: HEK293T RXRa-UAS-bla, beta-lactamase reporter, 18 h; 530 nm emission.
For assay [8], the target named is Retinoic acid receptor RXR-alpha (Homo sapiens) (UniProt P19793). The assay is described as above. The note with it: HEK293T RXRa-UAS-bla, beta-lactamase reporter, 18 h; series mostly up to 76.7 µM.
In assay [9] the target is Thyroid hormone receptor beta (Homo sapiens) (UniProt P10828). As to the kind of experiment: qHTS assay for small molecule agonists of thyroid hormone receptor beta signaling (AID 588545).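 Also: 0% = DMSO only and 100% = 10 nM T3.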 As to conditions: TR-UAS-bla GripTite HEK 293, beta-lactamase ratio, agonist mode, 18 h, percent of T3 response, DMSO as zero; series mostly up to 76.7 µM. In a few lines:
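TR-UAS-bla GripTite HEK 293 cells (2500/well, medium with 2% charcoal/dextran FBS) were treated in agonist mode for 18 h at 37 C, titrated. Beta-lactamase was read by CCF4 ratio after 2 h; normalized to 10 nM T3 (100%) and DMSO, Hill-fitted for EC50 and efficacy.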

Assay [10] can be described thus: qHTS assay for small molecule antagonists of retinoid X receptor alpha signaling (AID 588546; active = well fitted inhibition curve with a large enough effect in the signal ratio, with a control signal flat, not every such curve was filed as active; the % refers to the signal ratio;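 also: cells stimulated with 9-cis-retinoic acid as agonist; % is scaled to controls: 0 for no effect and ±100 for the full control effect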). As to conditions: HEK293T RXRa-UAS-bla, beta-lactamase ratio, antagonist mode; measured here: W530 green channel, cytotoxicity proxy. The method, boiled down: (§2)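 Beta-lactamase reporter inhibition, read as CCF4 fluorescence ratio (ex 405, em 460/530 nm) after 2 h at RT. HEK293T UAS-bla cells, 2500/well, were stimulated with 9-cis-RA at 500 or 100 nM final alongside test compound for 18 h at 37 C.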

Assay [11] concerns the target Retinoic acid receptor RXR-alpha (Homo sapiens) (UniProt P19793). The description is as above. The note with it: HEK293T RXRa-UAS-bla, beta-lactamase ratio, antagonist mode. In a few lines:
as §2

Assay [12] concerns the target Thyroid hormone receptor beta (Homo sapiens) (UniProt P10828). As to the kind of experiment: qHTS assay for small molecule antagonists of thyroid hormone receptor beta signaling (AID 588547; active = well fitted inhibition curve with a large enough effect in the signal ratio, with a control signal flat, not every such curve was filed as active; the % refers to the signal ratio;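 also: cells stimulated with 0.4 nM T3 agonist during compound exposure; % is scaled to controls: 0 for no effect and ±100 for the full control effect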). The note with it: TR-UAS-bla HEK293, beta-lactamase ratio, antagonist mode, 18 h. In a few lines:
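TR-UAS-bla GripTite HEK293 cells in 2% charcoal/dextran FBS medium were preincubated 4 h at 37 C, given compound (0.59 nM to 92 uM) plus 0.4 nM T3 (final) for 18 h, then CCF4 for 2 h at RT; Hill fit gave IC50.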

In assay [13] the target is Voltage-gated inwardly rectifying potassium channel KCNH2 (Homo sapiens) (UniProt Q12809). As to the kind of experiment: qHTS Assay for Small Molecule Inhibitors of the Human hERG Channel Activity (AID 588834; active = well fitted inhibition curve with a large enough effect;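 also: top concentration of the series differs between compounds; % is scaled to controls: 0 for no effect and ±100 for the full control effect; lower thallium flux fluorescence means stronger hERG block; nearly all actives have a fitted effect of over 50% in size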). As to conditions: U2OS BacMam hERG, FluxOR thallium flux fluorescence; series mostly up to 92.2 µM. The method, boiled down: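 Blockade is seen as reduced FluxOR thallium-flux fluorescence in U2OS cells expressing hERG from a BacMam construct, in Opti-MEM with 2% FCS. Concentration-response data fitted to the Hill equation for AC50.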

Assay [14] in a line: qHTS assay for small molecule agonists of the antioxidant response element (ARE) signaling pathway (AID 651741; active = well fitted activation curve with a large enough effect in the signal ratio; the % refers to the signal ratio; also: % of control where 0% means no effect). The note with it: HepG2 ARE-bla reporter, beta-lactamase FRET ratio, 16 h; series mostly up to 96 µM. The method, boiled down: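 ARE-bla HepG2 cells (beta-lactamase reporter under ARE control) were plated at 2,000 cells/well, preincubated 5 h at 37 C/5% CO2, then treated with DMSO-dissolved compounds for 16 h at 37 C; LiveBLAzer B/G FRET substrate added, fluorescence read after 2 h at room temperature.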

Assay [15] can be described thus: qHTS assay for small molecule activators of the p53 signaling pathway (AID 651743; active = well fitted activation curve with a large enough effect in the signal ratio, not every such curve was filed as active; the % refers to the signal ratio; also: % of control where 0% means no effect). As to conditions: HCT-116 p53RE-bla, beta-lactamase FRET ratio, 16 h; stronger effect = higher value. In a few lines:
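p53RE-bla HCT-116 cells with a stably integrated beta-lactamase reporter under p53 response elements were plated, rested 5 hours at 37 C/5% CO2, then exposed to compounds in DMSO for 16 hours at 37 C. LiveBLAzer B/G FRET substrate was read after 2 hours at room temperature.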

The target in assay [16] is Vitamin D3 receptor (Homo sapiens) (UniProt P11473). Put plainly: qHTS assay for small molecule agonists of vitamin D receptor signaling (AID 588543).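 Also: 0% = DMSO basal and 100% = reference agonist control.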 As to conditions: HEK293T VDR-UAS-bla, beta-lactamase ratio, 16 h; series mostly up to 76.8 µM. The method, boiled down: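 Measured: β-lactamase reporter activity (CCF4, 405 nm excitation, 460/530 nm emission) in HEK293T VDR-UAS-bla cells after 16 h compound exposure at 37 °C. Normalization against 50 nM 1α,25-dihydroxyvitamin D3 and DMSO; Hill-fit EC50.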

The nature of assay [17]: qHTS assay for small molecule activators of the nuclear factor-kappa B (NF-kB) signaling pathway (AID 651749; active = well fitted activation curve with a large enough effect in the signal ratio; the % refers to the signal ratio; also: % of control where 0% means no effect). The note with it: NF-kB-bla ME-180 cells, beta-lactamase FRET ratio, 16 h; stronger effect = higher value. In a few lines:
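ME-180 cells stably carrying a beta-lactamase reporter under an NF-kB response element were exposed to compound or DMSO vehicle for 16 hr at 37C, 5% CO2. Pathway activation was read by FRET, since reporter expression disrupts FRET.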

Assay [18] has as its target Peroxisome proliferator-activated receptor gamma (Homo sapiens) (UniProt P37231). As to the kind of experiment: qHTS assay for small molecule antagonists of peroxisome proliferator-activated receptor gamma signaling (AID 588537; active = well fitted inhibition curve with a large enough effect in the signal ratio, with a control signal flat, not every such curve was filed as active; the % refers to the signal ratio;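 also: reporter cells co-stimulated with 50 nM rosiglitazone agonist during compound treatment; % of control where 0% means no effect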). The note with it: HEK293 PPARg-UAS-bla, beta-lactamase ratio, antagonist mode; series mostly up to 76.8 µM. In a few lines:
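PPAR-gamma-UAS-bla HEK293 cells (3000/well, 1% charcoal/dextran-stripped FBS) were preincubated 6-6.5 h at 37 C, given titrated compounds, then stimulated with 50 nM rosiglitazone for 16 h. Beta-lactamase activity was read with CCF4 dye; IC50 came from Hill fits.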

Sequence of Thyroid hormone receptor beta (Homo sapiens) (P10828 whole entry, looked up): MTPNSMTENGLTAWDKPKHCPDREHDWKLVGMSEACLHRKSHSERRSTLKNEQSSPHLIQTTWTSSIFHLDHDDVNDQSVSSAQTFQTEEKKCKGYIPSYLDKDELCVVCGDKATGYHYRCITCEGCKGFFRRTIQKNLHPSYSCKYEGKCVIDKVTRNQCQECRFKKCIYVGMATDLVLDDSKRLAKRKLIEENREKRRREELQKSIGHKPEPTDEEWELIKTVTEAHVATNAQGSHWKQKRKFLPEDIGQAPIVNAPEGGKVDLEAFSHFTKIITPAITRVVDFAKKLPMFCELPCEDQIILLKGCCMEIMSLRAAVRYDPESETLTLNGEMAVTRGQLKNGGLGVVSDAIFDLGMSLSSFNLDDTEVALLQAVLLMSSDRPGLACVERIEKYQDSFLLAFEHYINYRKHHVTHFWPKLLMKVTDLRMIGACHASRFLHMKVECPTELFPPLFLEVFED
Sequence of Peroxisome proliferator-activated receptor delta (Homo sapiens) (Q03181 whole entry, looked up): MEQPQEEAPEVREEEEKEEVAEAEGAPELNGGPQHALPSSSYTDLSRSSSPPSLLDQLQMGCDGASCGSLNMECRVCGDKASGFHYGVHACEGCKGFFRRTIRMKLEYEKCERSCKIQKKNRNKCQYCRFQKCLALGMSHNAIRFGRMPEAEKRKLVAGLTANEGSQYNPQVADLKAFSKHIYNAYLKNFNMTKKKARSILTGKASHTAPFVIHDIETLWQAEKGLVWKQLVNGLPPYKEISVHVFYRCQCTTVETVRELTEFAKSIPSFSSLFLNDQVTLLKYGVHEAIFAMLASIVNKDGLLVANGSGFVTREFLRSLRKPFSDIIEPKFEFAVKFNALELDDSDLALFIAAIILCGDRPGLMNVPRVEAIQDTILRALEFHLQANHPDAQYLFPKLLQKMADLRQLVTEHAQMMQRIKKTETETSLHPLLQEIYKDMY
Sequence of Peroxisome proliferator-activated receptor gamma (Homo sapiens) (P37231 whole entry, looked up): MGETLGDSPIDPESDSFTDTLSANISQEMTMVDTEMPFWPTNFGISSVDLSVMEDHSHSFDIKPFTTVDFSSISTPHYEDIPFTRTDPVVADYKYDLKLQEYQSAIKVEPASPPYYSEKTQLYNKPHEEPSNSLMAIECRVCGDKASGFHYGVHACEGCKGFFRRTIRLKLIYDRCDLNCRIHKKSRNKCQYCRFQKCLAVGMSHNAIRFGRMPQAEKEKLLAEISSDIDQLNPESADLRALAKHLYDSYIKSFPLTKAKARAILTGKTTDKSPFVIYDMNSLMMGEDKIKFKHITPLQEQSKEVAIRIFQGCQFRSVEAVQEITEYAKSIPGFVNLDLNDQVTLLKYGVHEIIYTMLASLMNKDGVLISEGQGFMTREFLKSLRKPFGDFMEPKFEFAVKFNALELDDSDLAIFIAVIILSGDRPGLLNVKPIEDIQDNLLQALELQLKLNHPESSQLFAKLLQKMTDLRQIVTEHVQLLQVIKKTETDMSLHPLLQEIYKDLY
Sequence of Retinoic acid receptor RXR-alpha (Homo sapiens) (P19793 whole entry, looked up): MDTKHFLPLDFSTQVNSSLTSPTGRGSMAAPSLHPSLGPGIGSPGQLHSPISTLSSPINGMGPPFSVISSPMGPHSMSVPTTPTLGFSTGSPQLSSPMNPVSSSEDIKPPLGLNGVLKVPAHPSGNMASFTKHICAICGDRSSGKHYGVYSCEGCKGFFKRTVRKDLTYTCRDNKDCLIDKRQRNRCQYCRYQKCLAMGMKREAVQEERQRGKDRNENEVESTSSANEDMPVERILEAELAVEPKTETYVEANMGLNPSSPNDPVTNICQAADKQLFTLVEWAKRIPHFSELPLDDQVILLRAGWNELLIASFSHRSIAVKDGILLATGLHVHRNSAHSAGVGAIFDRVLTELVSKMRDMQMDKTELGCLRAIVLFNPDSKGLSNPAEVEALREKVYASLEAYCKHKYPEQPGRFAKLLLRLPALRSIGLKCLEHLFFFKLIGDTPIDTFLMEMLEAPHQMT
Sequence of Glucocorticoid receptor (Homo sapiens) (P04150 whole entry, looked up): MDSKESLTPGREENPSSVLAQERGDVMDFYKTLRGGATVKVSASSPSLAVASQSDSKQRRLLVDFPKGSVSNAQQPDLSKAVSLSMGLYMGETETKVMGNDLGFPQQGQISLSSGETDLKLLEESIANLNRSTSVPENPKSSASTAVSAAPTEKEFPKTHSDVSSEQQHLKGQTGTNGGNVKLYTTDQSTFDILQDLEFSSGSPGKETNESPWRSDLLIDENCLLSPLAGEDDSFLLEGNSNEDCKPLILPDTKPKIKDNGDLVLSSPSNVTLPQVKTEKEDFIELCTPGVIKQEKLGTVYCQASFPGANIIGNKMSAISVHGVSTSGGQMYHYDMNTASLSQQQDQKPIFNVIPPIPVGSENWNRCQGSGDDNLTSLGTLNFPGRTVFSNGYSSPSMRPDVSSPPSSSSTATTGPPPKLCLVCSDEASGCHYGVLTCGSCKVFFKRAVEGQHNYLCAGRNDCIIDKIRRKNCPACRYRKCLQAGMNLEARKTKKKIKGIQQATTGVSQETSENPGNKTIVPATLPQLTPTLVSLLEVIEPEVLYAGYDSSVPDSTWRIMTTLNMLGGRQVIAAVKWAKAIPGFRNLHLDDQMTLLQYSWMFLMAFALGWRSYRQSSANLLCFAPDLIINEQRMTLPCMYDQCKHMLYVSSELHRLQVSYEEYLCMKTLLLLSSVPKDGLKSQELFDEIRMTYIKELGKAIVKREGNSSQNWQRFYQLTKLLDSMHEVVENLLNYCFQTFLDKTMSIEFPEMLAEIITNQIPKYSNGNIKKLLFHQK
Sequence of Vitamin D3 receptor (Homo sapiens) (P11473 whole entry, looked up): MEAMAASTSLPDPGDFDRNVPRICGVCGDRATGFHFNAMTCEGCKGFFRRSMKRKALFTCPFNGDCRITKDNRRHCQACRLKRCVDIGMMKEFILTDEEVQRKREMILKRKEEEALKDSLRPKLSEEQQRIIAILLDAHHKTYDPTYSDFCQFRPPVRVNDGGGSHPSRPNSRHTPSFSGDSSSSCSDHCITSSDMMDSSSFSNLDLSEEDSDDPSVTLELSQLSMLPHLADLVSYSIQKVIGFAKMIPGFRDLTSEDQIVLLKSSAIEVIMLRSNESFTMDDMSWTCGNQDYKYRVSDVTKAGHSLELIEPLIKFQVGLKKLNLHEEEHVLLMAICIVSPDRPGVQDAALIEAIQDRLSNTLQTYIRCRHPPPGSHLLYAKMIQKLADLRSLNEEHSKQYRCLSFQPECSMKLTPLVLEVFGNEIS
Sequence of Voltage-gated inwardly rectifying potassium channel KCNH2 (Homo sapiens) (Q12809 whole entry, looked up): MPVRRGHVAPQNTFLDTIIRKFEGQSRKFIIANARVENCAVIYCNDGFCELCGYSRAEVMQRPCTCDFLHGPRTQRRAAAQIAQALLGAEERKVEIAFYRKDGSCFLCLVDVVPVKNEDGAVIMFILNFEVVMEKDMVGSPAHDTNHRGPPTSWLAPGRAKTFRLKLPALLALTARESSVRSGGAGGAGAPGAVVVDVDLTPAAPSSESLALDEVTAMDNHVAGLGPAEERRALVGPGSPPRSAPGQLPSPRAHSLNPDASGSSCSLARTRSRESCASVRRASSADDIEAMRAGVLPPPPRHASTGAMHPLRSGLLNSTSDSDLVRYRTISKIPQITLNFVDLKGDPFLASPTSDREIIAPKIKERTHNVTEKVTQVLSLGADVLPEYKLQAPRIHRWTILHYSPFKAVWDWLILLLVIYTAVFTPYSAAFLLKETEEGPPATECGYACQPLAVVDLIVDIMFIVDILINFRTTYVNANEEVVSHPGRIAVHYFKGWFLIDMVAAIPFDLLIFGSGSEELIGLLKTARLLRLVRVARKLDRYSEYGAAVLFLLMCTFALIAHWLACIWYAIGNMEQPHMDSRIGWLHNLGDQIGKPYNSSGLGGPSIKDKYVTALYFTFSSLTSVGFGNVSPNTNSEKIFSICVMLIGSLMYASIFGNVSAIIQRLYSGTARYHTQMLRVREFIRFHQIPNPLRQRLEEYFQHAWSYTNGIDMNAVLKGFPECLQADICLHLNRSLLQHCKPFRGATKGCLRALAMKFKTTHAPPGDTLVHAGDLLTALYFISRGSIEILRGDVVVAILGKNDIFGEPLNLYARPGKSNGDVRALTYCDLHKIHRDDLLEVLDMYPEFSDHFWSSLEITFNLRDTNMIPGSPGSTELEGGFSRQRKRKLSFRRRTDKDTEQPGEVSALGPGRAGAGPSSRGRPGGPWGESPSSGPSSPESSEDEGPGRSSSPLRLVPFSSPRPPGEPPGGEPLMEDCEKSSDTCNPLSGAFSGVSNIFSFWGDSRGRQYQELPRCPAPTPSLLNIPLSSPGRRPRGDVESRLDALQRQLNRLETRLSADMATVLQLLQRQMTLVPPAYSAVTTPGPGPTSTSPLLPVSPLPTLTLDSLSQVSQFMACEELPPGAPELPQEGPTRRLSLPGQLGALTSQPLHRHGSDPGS

As for `Cc1cc(C(=O)O)ccc1[N+](=O)[O-]`, the activation was 1.49% (inactive) in [1] and -0.415% (inactive) in [15]. For the same molecule, the outcome in assay [2], in [5], in [6], in assay [8] and in assay [9] was inactive. Also, the max response in assay [3] was 13.2%; in [7] it was -3.52%; in assay [10] it was -3.81%; in assay [11], 36.9% (inactive). Moreover, the Potency result in assay [4], in assay [13] and in assay [14] was “inactive” throughout. The activity change % (negative = inhibition) in assay [12] is 7.48% (inactive).
For `Clc1cc(Cl)cc(Cl)c1`, the activation was 5.2% (inactive) in assay [1] and -2.32% (inactive) in assay [15]. Moreover, the outcome in [2], in [5], in [6], in assay [16] and in assay [8] was inactive. Further, the max response in assay [3] is -6.75%; in [7], -9.27%; in assay [10], -4.96%; in [11] it was 2.45% (inactive). The Potency result in [4], in [13] and in assay [14] was “inactive” throughout.
As for `C=CCCC`, the values for the activation in assay [1], in assay [15] and in assay [17] were 5.54% (inactive), -0.508% (inactive) and -0.388% (inactive), respectively. Further, the outcome in assay [2], in [6], in assay [16], in assay [8] and in assay [9] was inactive. Further, the max response in assay [3] was 0.0312%; in assay [7], -12.1%; in assay [10], 2.87%; in [11] it was 8.21% (inactive). Also, the Potency entry in assay [4] was “inactive”. Further, the activity change % (negative = inhibition) in assay [12] was 20.1% (inactive).
As to `C=C(C)C(=O)OCCCCCCCCCC`, the activation in [1] was 8.77% (inactive). Also, the result in assay [2], in assay [5], in assay [18], in [6], in [16] and in [8] was inactive. The outcome in assay [9] was inactive. The max response in assay [7] is -10.3%; in assay [10], -7.57%; in assay [11], -3.36% (inactive).
For `O=C(O)c1ccc(Cl)cc1Cl`, the activation in [1] was -5.78% (inactive); in assay [15], -4.73% (inactive); in assay [17] it was -0.499% (inactive). Further, the result in assay [2], in assay [5], in assay [6], in assay [16], in assay [8] and in assay [9] was inactive. The results for the max response in [7], in assay [10] and in [11] were -11.4%, -6.82% and 2.21% (inactive), respectively. The activity change % (negative = inhibition) in [12] is -8.73% (inactive).
`CCOC(=O)OCC`: the activation in assay [1] is -5.65% (inactive); in assay [17], -0.0369% (inactive). The outcome in [2], in assay [5], in assay [18], in [6], in assay [16] and in assay [8] was inactive. Further, in assay [9], the result was inactive. The figures for the max response in [7], in [10] and in assay [11] were -14.7%, 10.9% and -0.211% (inactive), respectively. For the same molecule, the activity change % (negative = inhibition) in [12] was 5.41% (inactive). Besides, the Potency entry in [13] and in assay [14] was “inactive” throughout.
On to `O=[N+]([O-])c1cccc(C(F)(F)F)c1`, for which the activation in [1] is -5.05% (inactive); in assay [15] it was 2.87% (inactive). For the same molecule, the result in assay [2], in assay [5], in [18], in [6], in assay [16] and in [8] was inactive. Besides, the outcome in assay [9] was inactive. The results for the max response in assay [7], in assay [10] and in assay [11] were -15.5%, -3.15% and -2.39% (inactive), respectively. Moreover, in assay [12], the activity change % (negative = inhibition) was 8.91% (inactive). The Potency entry in [13] was “inactive”.
